A selection: hits, their analogues and other compounds. The true share with any hit is near 2.9%.
KLK7 zymogen act = proKLK7 zymogen activators, primary screen, biochemical, fluorescence intensity | AID 652039, 2013 | activation, % at 7 µM | 370,000 compounds, 0.9% hits | Kallikrein-7 (Homo sapiens), P49862 | purified proKLK7, EDANS-DABCYL substrate fluorescence; 100% is mature enzyme control, 0% vehicle;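 active = activation above the mean of all tested compounds plus 3 SD, computed per campaign excluding outliers beyond control limits, cut at about 13% in these data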
PLCb3 inh = human PLC-beta3 inhibitors, primary screen, biochemical, fluorescence | Purified PLC-beta3, fluorogenic substrate | inhibition, % at 12.2 µM | 370,000 compounds, 0.18% hits; in the data active = inhibition above about 11%
ADAM10 inh = human ADAM10 inhibitors, primary screen, biochemical, QFRET, HTS | Disintegrin and metalloproteinase domain-containing protein 10 (Homo sapiens), O14672 | inhibition, % at 7 µM | recombinant ADAM10, EDANS/DABCYL FRET peptide cleavage, 3 h | 370,000 compounds, 0.62% hits;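 active = inhibition above a per-campaign cutoff equal to the mean of compounds falling between control-based bounds plus 3 SD, cut at about 20% in these data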
ADAM17 inh = ADAM17 inhibitors, primary screen, biochemical, QFRET. 370,000 compounds, 0.83% hits. recombinant ADAM17, EDANS/DABCYL FRET peptide cleavage. AID 720648, 2013. inhibition, % at 6.95 µM;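 active = inhibition above the mean of compounds lying between control limits plus 3 SD, set per campaign, cut at about 8.5% in these data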
Target sequence (P78536 215-824 limits assumed): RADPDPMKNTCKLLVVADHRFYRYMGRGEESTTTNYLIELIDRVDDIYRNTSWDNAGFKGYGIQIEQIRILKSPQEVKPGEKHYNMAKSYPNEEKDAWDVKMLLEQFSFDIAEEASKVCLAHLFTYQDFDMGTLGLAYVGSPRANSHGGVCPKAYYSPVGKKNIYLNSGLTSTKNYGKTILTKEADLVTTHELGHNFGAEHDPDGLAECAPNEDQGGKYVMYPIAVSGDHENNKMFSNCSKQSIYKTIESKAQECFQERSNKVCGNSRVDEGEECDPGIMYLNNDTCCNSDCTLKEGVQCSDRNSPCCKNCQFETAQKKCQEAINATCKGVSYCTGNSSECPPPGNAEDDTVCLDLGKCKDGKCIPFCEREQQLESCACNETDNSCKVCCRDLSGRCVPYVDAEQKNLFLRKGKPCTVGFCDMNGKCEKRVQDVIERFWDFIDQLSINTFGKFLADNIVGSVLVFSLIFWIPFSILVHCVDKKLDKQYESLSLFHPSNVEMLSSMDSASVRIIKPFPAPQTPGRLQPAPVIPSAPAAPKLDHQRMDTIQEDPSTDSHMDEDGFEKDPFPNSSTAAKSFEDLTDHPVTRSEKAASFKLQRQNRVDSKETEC
PLC-gamma1 inh = PLC-gamma1 enzyme inhibitors, primary screen, biochemical, fluorescence, purified enzyme. inhibition, % at 12.2 µM. fluorogenic substrate. 370,000 compounds, 0.84% hits. AID 720700, 2013. 1-phosphatidylinositol 4,5-bisphosphate phosphodiesterase gamma-1 (Homo sapiens), P19174; in the data active = inhibition above about 9.5%
ADAM10 counter = ADAM10 inhibitors, counter-screen for ADAM17 exosite inhibitor project, biochemical, FRET, human ADAM10. shares compounds with ADAM17 inh. recombinant ADAM10, EDANS/DABCYL FRET peptide cleavage, 3 h. inhibition, % at 6.95 µM. 2,900 compounds, 47% hits. AID 743256, 2014;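 active = mean inhibition over the triplicate runs exceeds the activity threshold set in the earlier primary screen, cut at about 20% in these data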
ADAM17 confirm = ADAM17 inhibitors, hit retest, confirmation, biochemical, QFRET peptide cleavage; shares compounds with ADAM17 inh; recombinant ADAM17, EDANS/DABCYL QFRET peptide cleavage; inhibition, % at 6.95 µM; 2,900 compounds, 65% hits; AID 743257, 2014;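 active = mean inhibition across replicates above the hit cutoff set in the primary screen, cut at about 8.5% in these data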
Numbers stand for hits; . = inactive; / = not tested or not shown.

SMILES	KLK7 zymogen act	PLCb3 inh	ADAM10 inh	ADAM17 inh	PLC-gamma1 inh	ADAM10 counter	ADAM17 confirm
CC(=O)Nc1ccc(S(=O)(=O)Nc2ccc(Nc3ccccc3)cc2)cc1	.	.	.	.	.	/	/
Cc1ccccc1Cn1cc(CN2[C@@H](Cc3ccccc3)COc3cc(Br)ccc3S2(=O)=O)nn1	.	.	.	.	.	/	/
NC(Cc1ccc(F)cc1)c1csc(NC(=O)NC(c2ccccc2)c2ccccc2)n1 (stereo not drawn)	.	.	.	8.8	.	20	9.3
CCCCCCCCN1C(=O)[C@H](CC(=O)N2CCN(C(=O)C3CC3)CC2)C[C@@]2(C(=O)OCC)CCCC=C12	.	.	.	.	.	/	/
CN1CCN(C(c2ccccn2)c2cc(Cl)c3cccnc3c2O)CC1 (stereo not drawn)	.	.	.	17.8	.	42.9	45.4
Cc1ccc(CN(CC(=O)N/N=C/c2ccccc2[N+](=O)[O-])S(=O)(=O)c2ccc(C)cc2)cc1	.	.	.	9.1	.	33	14
N#Cc1c(-c2ccco2)cc(C2CC2)nc1N	.	.	.	.	.	/	/
Clc1ccc(-n2c(SCc3cccc4ccccc34)nnc2-c2ccccc2)cc1	.	.	.	.	.	/	/
COc1c([N+](=O)[O-])c(=O)oc2ccccc12	.	.	.	.	.	/	/
C[C@@H](c1ccccc1)N1C[C@H](COCc2ccccc2)Oc2cc(N3CC[C@@H](O)C3)ccc2S1(=O)=O	.	.	.	10.4	.	.	.
O=C(CN1CCN(c2ccc(O)cc2)CC1)Nc1cc(S(=O)(=O)N2CCCCC2)ccc1Cl	.	.	.	10.3	.	.	10.7
CC[C@@H]1C=C(C(=O)O)[C@H](c2ccc(Cl)cc2)N1S(=O)(=O)c1ccc(C)cc1	.	.	.	8.6	.	.	.
CCN(CC)S(=O)(=O)c1cccc(NC(=O)COc2ccc(C#N)cc2OC)c1	.	.	.	.	.	/	/
O=S(=O)(CC1NCc2cc(F)ccc21)NCc1ccc(F)cc1 (stereo not drawn)	.	.	.	.	.	/	/
COc1cccc(C(O)c2ncc(-c3cccc(C(F)(F)F)c3)[nH]2)c1 (stereo not drawn)	.	.	.	10.3	.	.	9.8
CC(=O)c1cccc(NC(=O)C2CCCC2)c1	.	.	.	9.5	.	.	.
CCCN1C/C(=C/c2ccc3c(c2)OCO3)C(=O)/C(=C/c2ccc3c(c2)OCO3)C1	.	.	.	10	.	.	28
COc1ccccc1CN(C)C[C@@H]1OCc2cnnn2CCCC(=O)N([C@H](C)CO)C[C@H]1C	.	.	.	8.7	.	.	.
Cc1c(C(=O)NC(=S)N(Cc2ccccc2)c2ccccn2)cccc1[N+](=O)[O-]	.	.	.	.	.	/	/
Cc1ccc(-c2nc(NCc3ccco3)c3ccccc3n2)cc1	.	.	.	.	.	/	/
Nn1c(SC/C=C/c2ccccc2)nnc1-c1cccnc1	.	.	.	.	.	/	/
CCOC(=O)[C@]12CCCCC/C=C\1N(Cc1ccc(OC)cc1)C(=O)[C@H]2CC(=O)N1CCC(c2ccccc2)CC1	.	.	.	9.4	.	.	.
CC(C)C(=O)N1CCN(c2ccc(NC(=O)c3cccs3)cc2Cl)CC1	.	.	.	9.1	.	.	.
CCCN(C(=O)c1cccc(S(=O)(=O)N2CCCc3ccccc32)c1)C1CCS(=O)(=O)C1 (stereo not drawn)	.	.	.	.	.	/	/
O=C(c1ccccc1[N+](=O)[O-])N(CCc1ccccc1)Cc1ccccc1	.	.	.	.	.	/	/
SMILES	KLK7 zymogen act	PLCb3 inh	ADAM10 inh	ADAM17 inh	PLC-gamma1 inh	ADAM10 counter	ADAM17 confirm
CN1C(=O)C2(OCC(COc3ccc(Cl)cc3)O2)c2ccccc21 (stereo not drawn)	.	.	.	.	.	/	/
CCCCN1C[C@@H](COCc2ccccc2)Oc2cccc(F)c2S1(=O)=O	.	.	.	.	.	/	/
COc1ccc([N+](=O)[O-])cc1NC(=O)Nc1cccc(Cl)c1	.	.	.	.	.	/	/
O=C(/C=C/c1cccc([N+](=O)[O-])c1)NCCSCc1ccccc1Cl	.	.	.	8.9	.	27.1	13.6
CC(=O)c1cc(-c2cccc(Cl)c2O)c(=O)n2c1CCC2	.	.	.	.	.	/	/
O=C1OC2C(O)COC23OC(O)CCC13O (stereo not drawn)	.	.	.	.	.	/	/
C=C(C)CN1CCN(S(=O)(=O)c2ccc(C)c(N(C)S(=O)(=O)c3ccc(C)cc3)c2C)CC1	.	.	.	10.4	.	.	11.2
COc1ccc(-c2cc(-c3nnc(SCC(=O)N4CCOCC4)n3N)[nH]n2)cc1	.	.	.	.	.	/	/
COc1ccc(NC(=O)Nc2ccc3c(c2)CC(=O)N([C@H](C)CO)C[C@H](C)[C@H](CN(C)Cc2ccc(C(=O)O)cc2)O3)cc1	.	.	.	9.0	.	.	.
COc1cc(OC)cc(C(=O)NC2CCN(CC(=O)Nc3cccc4ccccc34)CC2)c1	.	.	.	11.6	.	.	.
COc1ccc(C(O)c2ncc(-c3cccc(C(F)(F)F)c3)[nH]2)cc1F (stereo not drawn)	.	.	.	.	.	/	/
C=CCOC(=O)C1=C[C@@H](c2coc3ccccc3c2=O)C[C@@H](OCc2ccc(CO)cc2)O1	.	.	.	15	.	26	10
CN1C(=O)CCS(=O)(=O)C1c1ccc(Cl)c(Cl)c1 (stereo not drawn)	.	.	.	.	.	/	/
COc1ccc(Cn2nnnc2C(c2cccs2)N2CCOCC2)cc1 (stereo not drawn)	.	.	.	8.7	.	.	11
CCC(=O)Nc1cccc(C2=NOC3(C2)C[C@@H](C(N)=O)N(C(=O)c2ccccc2C(=O)c2ccccc2)C3)c1 (stereo partly drawn)	.	.	.	.	.	/	/
CN(CCc1ccccn1)C(=O)Cn1nc(-c2ccccc2)ccc1=O	.	.	.	.	.	/	/
CCC(=O)Nc1cnc(NC(=O)c2cccc(F)c2)cc1C	.	.	.	.	.	/	/
CC1(C(=O)NCc2ccc(C(F)(F)F)cc2)CCN1Cc1ccccc1OC(F)F (stereo not drawn)	.	.	.	.	.	/	/
COc1ccc(OC)c(-c2cc(C(=O)Nc3sc4c(c3C#N)CCC(C)C4)c3ccccc3n2)c1 (stereo not drawn)	.	.	.	.	.	/	/
CCN(c1ccc(OC)cc1)S(=O)(=O)c1nnc(NC(=O)C2CCCCC2)s1	.	.	.	10	.	.	.
O=C(Nc1ccccc1)C1=C[C@H](c2ccccc2)C[C@H](OCc2ccc(CO)cc2)O1	.	.	.	.	.	/	/
